This is an account of results in PubChem BioAssay (NCATS).

Inconclusive results are not listed. Active and inactive are the calls of the source. Unless noted, calls come from the whole dose curve; as a rule, active = well fitted inhibition curve with a large enough effect; inconclusive = small, poorly fitted or top-dose-only effect; inactive = flat fitted curve, though single readings scatter.

A short description of assay [1]: qHTS drug screen for cell cycle checkpoint inhibitors in PARPi-resistant BRCA-mutant ovarian cancer cell lines. (AID 1963452; calls by dose curve). Particulars: PEO1/OlaR viability, CellTiter-Glo luminescence, 96 h; for Z-AUC: stronger effect = lower value. The essentials:
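PEO1, PEO4 and PEO1/OlaR ovarian cancer cells, 600 per well, exposed 96 h at 37C to a dilution series. Viability read by CellTiter-Glo luminescence, normalized to DMSO and empty wells; activity summarized as Z-AUC.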
On the technique in general: In qHTS, concentration-response curves come from the screen itself.

Assay [2] can be described thus: qHTS for identification of novel therapeutic agents for treatment of microphthalmiaassociated transcription factor (MiT) renal cell carcinoma (RCC) (AID 1963991; calls by dose curve). The conditions noted are these: CellTiter-Glo, 48 h; for z-score: stronger effect = lower value; for Potency: active = Z-AUC below -0.8 in all three lines. The essentials:
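Three TFE3-fusion RCC lines (UOK109, UOK124, UOK145), 500 cells/well in complete medium, were treated with MIPE 4.0 compounds for 48 hours at 37 C. Viability was by CellTiter-Glo luminescence, normalized to DMSO (100%) and empty wells (0%); curves fitted over 11 concentrations.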

The nature of assay [3]: qHTS profiling for inhibitors of Plasmodium falciparum proliferation (AID 504749).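 For activity, negative = inhibition: 0% = DMSO vehicle and full inhibition = artemisinin control.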 Note: nearly all actives have a fitted effect of over 60% in size. Particulars: P. falciparum in erythrocytes, SYBR Green DNA, 72 h. The essentials:
(§1)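 P. falciparum-infected erythrocytes (0.3% parasitemia, 2.5% hematocrit final) were exposed to compounds for 72 h at 37 C in 5% CO2, then lysed with SYBR Green buffer overnight at room temperature; parasite DNA fluorescence was normalized to artemisinin and DMSO controls.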

A further assay deals with 3D7. Described as above. The conditions noted are these: P. falciparum in erythrocytes, SYBR Green DNA, 72 h; series mostly up to 28.7 µM. The essentials: as §1
Another assay relates to AA1029. The assay is described as above. Particulars: P. falciparum in erythrocytes, SYBR Green DNA, 72 h; series mostly up to 28.7 µM. The essentials:
as §1

The subject of the next assay is AS120. Described as above. The conditions noted are these: P. falciparum in erythrocytes, SYBR Green DNA, 72 h; series mostly up to 28.7 µM. The essentials: as §1
The subject of a further assay is ATS189. The assay is described as above. The conditions noted are these: P. falciparum in erythrocytes, SYBR Green DNA, 72 h; series mostly up to 28.7 µM. The essentials: as §1
The subject of the next assay is ATS95. The description is as above. The conditions noted are these: P. falciparum in erythrocytes, SYBR Green DNA, 72 h; series mostly up to 28.7 µM. The essentials:
as §1

The subject of another assay is C2A. The description is as above. The conditions noted are these: P. falciparum in erythrocytes, SYBR Green DNA, 72 h; series mostly up to 28.7 µM. The essentials: as §1
Another assay has as its system 7G8. The assay is described as above. The conditions noted are these: P. falciparum in erythrocytes, SYBR Green DNA, 72 h; series mostly up to 28.7 µM. The essentials: as §1
Setting [4] is: measured here: PEO1 parental Z-AUC.
[5] abbreviates: TFE3-RCC UOK109 viability, measured here: UOK109 Z-AUC.
The mark [6] stands for this setting: TFE3-RCC viability, measured here: UOK124 Z-AUC.
[7] abbreviates: TFE3-RCC viability, measured here: UOK145 Z-AUC.
[8] abbreviates: at 28.7 µM (top of the series), parasite line A.
The mark [9] stands for this setting: at 28.7 µM (top of the series), parasite line B.
Potency is the fitted concentration of half-maximal effect.

As for `CC(NCCc1ccc(O)cc1)C(O)c1ccc(O)cc1` (stereo not given), the Z-AUC in assay [1] is -0.504 (inactive); in assay [1] (setting [4]), 0.762; in assay [1] (measured here: PEO4 Z-AUC), 0.7. The z-score in assay [2] (setting [5]) is 0.72; in [2] (setting [6]), 0.96; in [2] (setting [7]) it was 2.38.
With `NS(=O)(=O)c1cc(Cl)c(Cl)c(S(N)(=O)=O)c1`, the figures for the Z-AUC in assay [1], in [1] (setting [4]) and in assay [1] (measured here: PEO4 Z-AUC) were 0.54 (inactive), 0.261 and 0.359, respectively. Also, the z-score in assay [2] (setting [5]) was determined as 0.846; in [2] (setting [6]), 0.351; in [2] (setting [7]) it was 1.23. For the same molecule, the activity, negative = inhibition is 1.59% (inactive) in [3] (at 12.8 µM (top of the series), parasite line A) and 6.65% (inactive) in assay [3] (at 12.8 µM (top of the series), parasite line B). Moreover, the Potency result in the assay with 3D7, in the assay with AA1029, in the assay with AS120, with ATS189, in the assay on ATS95 and in the assay on C2A was “inactive” throughout.
Consider `C[C@]12C=CC(=O)C=C1CC[C@@H]1[C@@H]2[C@@H](O)C[C@@]2(C)[C@@H]1CC[C@]2(O)C(=O)CO`, for which the z-score in [2] (setting [5]) was 0.748; in assay [2] (setting [6]), 0.34; in assay [2] (setting [7]), -1.47.
With `O=C(O)c1nc(=O)[nH]c(=O)[nH]1`, the Z-AUC is 0.306 (inactive) in assay [1], -0.133 in assay [1] (setting [4]) and -0.258 in assay [1] (measured here: PEO4 Z-AUC). In addition, the z-score in assay [2] (setting [5]) was found to be 1.29; in assay [2] (setting [6]), 0.587; in [2] (setting [7]), 1.2. For the same molecule, the activity, negative = inhibition in assay [3] (setting [8]) was -16.8% (inactive); in [3] (setting [9]) it was -28.2% (inactive). Further, the Potency result in the assay on 3D7, with 7G8, with AA1029, in the assay on AS120, in the assay on ATS189 and in the assay with ATS95 was “inactive” each time. Also, the Potency entry with C2A was “inactive”.
Take `NC[C@H]1O[C@H](O[C@@H]2[C@@H](O)[C@@H](O[C@H]3O[C@H](CO)[C@@H](O)[C@H](N)[C@@H]3O)[C@H](N)C[C@@H]2N)[C@H](O)[C@@H](O)[C@H]1O`: the Z-AUC in [1] is 1.2 (inactive); in assay [1] (setting [4]), 0.776; in assay [1] (measured here: PEO4 Z-AUC), 0.763. For the same molecule, the z-score in [2] (setting [5]) is 1.51; in assay [2] (setting [6]), 0.542; in [2] (setting [7]), 0.0704.
Regarding `Cc1ccc(C(=O)N(CCCN)[C@@H](c2nc3cc(Cl)ccc3c(=O)n2Cc2ccccc2)C(C)C)cc1`, the Potency in assay [1] is 0.0098 µM (active); in assay [2] (TFE3-RCC UOK109 viability), 0.00166 µM (active). Further, the Z-AUC was -2.53 in [1] (setting [4]) and -2.45 in [1] (measured here: PEO4 Z-AUC). Besides, the values for the z-score in assay [2] (setting [5]), in [2] (setting [6]) and in [2] (setting [7]) were -2.23, -1.53 and -1.7, respectively.
As for `Nc1ccc(-c2ccc3ncc4ccc(=O)n(-c5cccc(C(F)(F)F)c5)c4c3c2)cn1`, the Z-AUC was -1.37 (inactive) in assay [1], -2.21 in [1] (setting [4]) and -1.55 in assay [1] (measured here: PEO4 Z-AUC). Further, the Potency in assay [2] (TFE3-RCC UOK109 viability) is 3.32 µM (active). Further, the values for the z-score in assay [2] (setting [5]), in assay [2] (setting [6]) and in assay [2] (setting [7]) were -2.43, -4.62 and -4.33, respectively.
As for `Cc1ccc(C(=O)N(CCCN)[C@@H](c2oc3cc(Cl)ccc3c(=O)c2Cc2ccccc2)C(C)C)cc1`, the Potency in assay [1] was 8.71 µM (active); in assay [2] (TFE3-RCC UOK109 viability), 37.2 µM (active). In addition, the Z-AUC in [1] (setting [4]) was -2.6; in assay [1] (measured here: PEO4 Z-AUC), -2.5. Further, the results for the z-score in [2] (setting [5]), in assay [2] (setting [6]) and in assay [2] (setting [7]) were -1.98, -1.71 and -2, respectively.
On to `COc1cc2c(cc1OC)CC(=O)N(CCCN(C)C[C@H]1Cc3cc(OC)c(OC)cc31)CC2`, for which the Z-AUC was 0.967 (inactive) in [1], 0.523 in assay [1] (setting [4]) and 0.443 in [1] (measured here: PEO4 Z-AUC). The activity, negative = inhibition in [3] (setting [8]) is -2.12% (inactive); in assay [3] (setting [9]), -3.25% (inactive). Moreover, the Potency result in the assay on 3D7, in the assay on AA1029, with AS120, in the assay on ATS189, in the assay on ATS95 and in the assay with C2A was “inactive” in each case. In addition, the Potency with 7G8 is 11.2 µM (active).
Turning to `CCC[C@H](N[C@@H](C)C(=O)N1[C@@H]2CCCC[C@H]2C[C@H]1C(=O)O)C(=O)OCC`, the Z-AUC in assay [1] is -0.443 (inactive); in assay [1] (setting [4]), -0.451; in assay [1] (measured here: PEO4 Z-AUC) it was -0.177. Further, the z-score in assay [2] (setting [5]) was found to be 0.586; in [2] (setting [6]), 0.337; in [2] (setting [7]), 0.752.
For `Cc1cc(NC(=O)Nc2ccc(N(C)C)cc2)c2cc(F)cc(F)c2n1`, the Z-AUC in [1] was -0.154 (inactive); in assay [1] (setting [4]), -0.66; in [1] (measured here: PEO4 Z-AUC), -0.472. The values for the z-score in assay [2] (setting [5]), in assay [2] (setting [6]) and in [2] (setting [7]) were 1.14, 0.89 and 1.08, respectively.
Turning to `CN[C@@H]1[C@@H](O)[C@@H](O[C@@H]2[C@@H](O)[C@H](O[C@H]3O[C@H](CN)[C@@H](O)[C@H](O)[C@@H]3O)[C@@H](N)C[C@@H]2NC(=O)[C@@H](O)CN)OC[C@]1(C)O`, the z-score in [2] (setting [5]) was 2.18; in [2] (setting [6]), 0.621; in assay [2] (setting [7]), 0.614.
Regarding `O=C(NCCCCN1CCOCC1)c1cc2ccccc2o1`, the Z-AUC in assay [1] was 1.41 (inactive); in [1] (setting [4]), 1.22; in [1] (measured here: PEO4 Z-AUC), 1.23. In addition, the results for the z-score in assay [2] (setting [5]), in assay [2] (setting [6]) and in [2] (setting [7]) were 0.969, 0.64 and 0.273, respectively.
As for `N#Cc1c(N(CC(=O)O)CC(=O)O)sc(C(=O)O)c1CC(=O)O`, the Z-AUC in assay [1] was 0.439 (inactive); in [1] (setting [4]) it was 0.76; in assay [1] (measured here: PEO4 Z-AUC), 0.481. The z-score in [2] (setting [5]) is 0.286; in [2] (setting [6]), 0.354; in [2] (setting [7]), 0.00458. Further, the activity, negative = inhibition in assay [3] (setting [8]) is 12.6% (inactive); in assay [3] (setting [9]), 0.836% (inactive). Besides, the Potency entry in the assay on 3D7, in the assay on 7G8, in the assay with AA1029, with AS120, with ATS189 and in the assay with ATS95 was “inactive” throughout. In the assay with C2A, the Potency result is “inactive”.
Take `CCC[C@H](Nc1nc(-c2ccc(NC(=O)NCC)c(OC)c2)ncc1C)c1cccnc1`: the Potency in assay [1] is 0.0087 µM (active); in assay [2] (TFE3-RCC UOK109 viability), 0.0372 µM (active). For the same molecule, the Z-AUC is -2.97 in [1] (setting [4]) and -3.47 in [1] (measured here: PEO4 Z-AUC). For the same molecule, the z-score in [2] (setting [5]) was -2.33; in assay [2] (setting [6]) it was -3.81; in assay [2] (setting [7]), -2.31.
